# In the supplement of paper PMC10338343:
# ± gives the standard deviation. The full ranking holds about 6,200 sequences; the median of “pre-steady-state target cleavage rate” is about 0.29, and the highest 2% start at about 2. Many of the other results were omitted from the sample, so the highest values are more common in it than they were.
# Tested on: MIWI (PIWIL1) piRISC loaded with piRNA #1 (30 nt)
# Test: pre-steady-state target cleavage rate (min^-1); MIWI and MILI are mouse PIWI proteins and EfPiwi is from a freshwater sponge; tags in brackets are library labels; higher = faster piRNA-guided slicing of the target
# Details: guide: piRNA #1 5'p-UGAGGUAGUAGGUUGUAUAGUAUCCAGAGG; auxiliary factor: 500 nM mouse GTSF1
# Outline: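 With or without 500 nM GTSF1 partner protein, 1 nM active affinity-purified piRISC carrying one synthetic guide was mixed with 0.1 nM transcribed, DNA-blocked target RNA library in HEPES–potassium acetate buffer at 33 °C for 0–8 or 0–960 min. Uncleaved targets were sequenced and normalised to depth and to weakly complementary targets, three trials were pooled, and k3 was capped at 0.0001 min^-1. The pre-steady-state cleavage rate came from a burst-and-steady-state fit.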
row,Sequence,pre-steady-state target cleavage rate
1,GGAGACCUAACUAUACAACCUACUACCCCA,0.867 ± 0.099
2,GGAGACCAUACUAUACAACCUACUACUUCA,2.14 ± 0.14
3,GGAGACGAUACUAUACAGCCUACUACCUCA,0.668 ± 0.028
4,GGAGUGGAUACUAUACUACCUAGUACCUCA,0.283 ± 0.04
5,CCUCUUGAUACUAUACAACCUACUACCUCA,2.33 ± 0.14
6,GGACUGGAUACUAUACAACCUACUACCUCCA,2.19 ± 0.17
7,GCUCUGGAUACUAUACAACCUACUACCUCU [g2:g29:cont:t1U],2.16 ± 0.13
8,GGUCUGGAUACUAUACAACGUUCUACCUCA,0.117 ± 0.014
9,GGAGACCUAACAAUACAACCUACUACCUGA,0.00542 ± 0.0049
10,GGUCUCGAUUCUAUACAACCUACUACCUCA,1.74 ± 0.1
11,GCACUGGAUUCUAUACAACCUACUACCUCA,1.85 ± 0.096
12,GGAGUGGAUAGUAUUCAACCUACUACCUCA,0.584 ± 0.064
13,GCUCUGGAUACUAUACAACCAACUACCACA,0.153 ± 0.018
14,GGACUGGAUACUAUACAACCUCCUACCUCA,0.801 ± 0.052
15,GGUCUGGAUACUAUACAACCUACUACCUCU [g2:g28:cont:t1U],1.59 ± 0.11
16,GGAGACCUAUCUAUACUACCUACUACCUCA,0.0899 ± 0.011
17,GGAGUUGAUACUAUACAACCUACUACCUCA,1.97 ± 0.13
18,GGAGACGAUACUAUACAACCUACUACGUGA,0.348 ± 0.054
19,GCUCACGAUACUAUACAACCUACUACCUCA,1.83 ± 0.092
20,GCACUGGAAACUAUACAACCUACUACCUCA,1.82 ± 0.089
21,GGAGUGUGAUACUAUACAACCUACUACCUCA,1.81 ± 0.1
22,CCUCUGCGAUACUAUACAACCUACUACCUCA,2.19 ± 0.12
23,GGUCGGGAUACUAUACAACCUACUACCUCA,1.66 ± 0.11
24,CCAGUGGAUACUAUACAACCUACUACCUCA,2.01 ± 0.11

row,Sequence,pre-steady-state target cleavage rate
1,GGACUGGAAACUAUACAACCUACUACCUCA,1.44 ± 0.097
2,GGUCUGGAAACUAUACAACCUACUACCACA,0.461 ± 0.05
3,GGAGUGGUUACUAUACAACCUAGUACCUCA,0.371 ± 0.05
4,GGAGACCUAUGAUAAGUACCUACUACCUCA,< 0.0001
5,CCUCUGGUUACUAAACAACCUACUACCUCA,2.34 ± 0.16
6,GGACUGGAUUCUAUACAACCUACUACCUCA,1.63 ± 0.11
7,CCUCUGGAUCCUAUACAACCUACUACCUCA,1.38 ± 0.14
8,GCUCUGGAUAGUAUACAACCUACUACCUGA,0.324 ± 0.045
9,GGAGACCAUACUAUACAACCUACUACCUUCA,1.59 ± 0.1
10,GGUCUCCAUACUAUACAACCUACUACCUCA,1.79 ± 0.1
11,GGAGGGGAUACUAUACAACCUACUACCUCA,1.51 ± 0.069
12,GGAGAGGAAACAAUACAACCUACUACCUCA,0.95 ± 0.079
13,CCUCUGGAUACUAAACAACCUACUACCUCA,1.86 ± 0.12
14,GCACUGGAUACUAUACAACCUACUACCUCA,1.81 ± 0.093
15,GGUCUGGUUACUAUACAACCUACUACCACA,0.747 ± 0.068
16,CCUCUGGAUACUAUACAACCUACUAACCUCA,2.09 ± 0.13
17,GCCUGGAUACUAUACAACCUACUACCUCA,1.87 ± 0.11
18,GGACUGGAAACUAUAGAACCUACUACCUCA,1.13 ± 0.08
19,GGUCUGCAUACUAUUCAACCUACUACCUCA,1.65 ± 0.12
20,GGAGACCUAACUAUACAACCUACUACCAGA,0.385 ± 0.062
21,GCUCUGGAUACUAUACAACCUACAUACCUCA,1.87 ± 0.16
22,GGAGAGGAUACUAUGCAACCUACUACCUCA,1.62 ± 0.095
23,GGAGACGAUACUAUACAACCUACUACCUCG [g2:g24:cont:t1G],1.1 ± 0.063
24,CCUCAGCAUACUAUACAACCUACUACCUCA,2.12 ± 0.13

row,Sequence,pre-steady-state target cleavage rate
1,GCUCUGGAUACUAUACAACCUAUUACCUCA,1.88 ± 0.13
2,GGAGUGGAUACUAUCACAACCUACUACCUCA,1.49 ± 0.12
3,CCUCUGGAUACUAUACAACCUCCUACCUCA,1.32 ± 0.068
4,GGAGACCUUACAAUACAAGCUACUACCUCA,0.258 ± 0.035
5,GGAGUGCAUACUAUACAACCUACUACGUCA,0.629 ± 0.053
6,GGAGUGGAUACUAAACAACCUACUUCCUCA,0.0286 ± 0.0079
7,GCUCUCGAUUCUAUACAACCUACUACCUCA,2.09 ± 0.12
8,CCUCUGGAUACUAUACAACCUACUACCCUCA,1.38 ± 0.097
9,GGAGACCAUACUAAACAACCUACUUCCUCA,0.195 ± 0.024
10,GGACCUGGAUACUAUACAACCUACUACCUCA,1.96 ± 0.14
11,GGAGACCAUUCUAUACAACCUACUACCACA,1.16 ± 0.1
12,GGAGACCUAUGAAUACUAGCUACUACCUCA,< 0.0001
13,GGAGACCUAUGUAUAGAACCUUCUACCUCA,0.0033 ± 0.0012
14,GGAGACCUAUCUAUACAACCUACUCACCUCA,0.537 ± 0.059
15,GCUCUGGAUACUAAACAACCUACAACCUCA,1.23 ± 0.089
16,CCUCUCGGAUACUAUACAACCUACUACCUCA,2.06 ± 0.15
17,CCACUGGAAACUAUACAACCUACUACCUCA,2.06 ± 0.11
18,CCUCUGGAUACUAUAGAACCUACUACCUCA,0.664 ± 0.06
19,GGAGACCUAUCUAAACAACCUACAACCUCA,0.00335 ± 0.0022
20,GCUCUGGUUACUAUACAACCUACUACCACA,2.3 ± 0.24
21,GCUCUGGAUACUAUACAACCUACUACCUCG [g2:g29:cont:t1G],1.29 ± 0.098
22,GGAGACCAUACUAUUCAACCUACUACCUGA,0.64 ± 0.075
23,GCCCUGGAUACUAUACAACCUACUACCUCA,2.17 ± 0.12
24,GGAGUGCAUACAAUACAACCUACUACCUCA,1.11 ± 0.092

row,Sequence,pre-steady-state target cleavage rate
1,GCUCUGGAUACUAUACAACCUACAACCUGA,0.744 ± 0.14
2,GGAGACCAUACAAUACAACCUACUAGCUCA,0.486 ± 0.067
3,CCUCAGGUUACUAUACAACCUACUACCUCA,2.5 ± 0.16
4,GCUCUGCAUUCUAUACAACCUACUACCUCA,1.65 ± 0.11
5,CCCUGGAUACUAUACAACCUACUACCUCA,2.52 ± 0.18
6,CCUCUGGAUAUAUACAACCUACUACCUCA,1.9 ± 0.12
7,CCUCUGGAUACUAUACAACCUAGUACCUCA,0.172 ± 0.039
8,GCUCUGGAUACUAUACCAACCUACUACCUCA,0.392 ± 0.075
9,CCUGCUGGAUACUAUACAACCUACUACCUCA,2.06 ± 0.12
10,GGAGAGGAUACAAUACAACCUACUACCUCA,1.18 ± 0.063
11,GCUCUGUGAUACUAUACAACCUACUACCUCA,1.81 ± 0.11
12,GGAGUGGAUACUAUACAAGCUACUUCCUCA,0.374 ± 0.031
13,GGACUCCAUACUAUACAACCUACUACCUCA,1.67 ± 0.11
14,GGUCUGGUACUAUACAACCUACUACCUCA,1.73 ± 0.11
15,CCUCCUGGAUACUAUACAACCUACUACCUCA,2.25 ± 0.13
16,CCUCUGCAUACUAUACAACCUACUACCACA,2.37 ± 0.19
17,GGAGUGGAUACUAUACAACCUACUCACCUCA,0.793 ± 0.088
18,GGUCUGGAUACUAUCCAACCUACUACCUCA,1.96 ± 0.14
19,CCUCUGGAUACUAUACAACCUACUACCUACA,1.79 ± 0.096
20,GGAGUGGAUAUUAUACAACCUACUACCUCA,1.48 ± 0.072
21,GCUCUCGAUACUAUACAACCUUCUACCUCA,0.639 ± 0.034
22,GGAGAGGAUUCUAUACAACCUACUACCACA,0.665 ± 0.047
23,GGAGACGAUAGUAUACUACCUACUACCUCA,0.67 ± 0.071
24,GCUCAGGAUACUAUACAACCUACUACCUCA,1.85 ± 0.11

row,Sequence,pre-steady-state target cleavage rate
1,GGUCUGCUUACUAUACAACCUACUACCUCA,1.74 ± 0.12
2,CCUCUCGAUACUAUUCAACCUACUACCUCA,2.27 ± 0.15
3,GCUCUGGUUACUAUACAACCUACAACCUCA,1.33 ± 0.079
4,CCUCUGGAUAUUAUACAACCUACUACCUCA,2.15 ± 0.12
5,GCUCUGGAUACUAUACAACCAUCUACCUCA,0.0463 ± 0.011
6,GGAGACCUAUGUAUACAACCUACUACCUGCA,0.0855 ± 0.011
7,GGUCUUGGAUACUAUACAACCUACUACCUCA,1.87 ± 0.11
8,GGAGACGAUACUAUACAACCUAGAUCCUCA,0.113 ± 0.015
9,GGAGUCGAUACUAUACAACCUACUACCUCA,1.47 ± 0.091
10,GCUCAGGAUACUAUACAACCUACAACCUCA,0.866 ± 0.076
11,GGUCUGGAUAGUAUACAACCUACUACGUCA,0.583 ± 0.055
12,GGACAGGUUACUAUACAACCUACUACCUCA,1.9 ± 0.14
13,GGUCAGGAUACUAUACAACCUACUAGCUCA,0.255 ± 0.033
14,CCUCUGGAUACUAUUCAACCUACUAGCUCA,1.37 ± 0.12
15,CCUCUGCAUACUAUUCAACCUACUACCUCA,2.21 ± 0.14
16,GGAGACCAUAACUAUACAACCUACUACCUCA,1.24 ± 0.089
17,GGUCUGGAUACUAUACUUCCUACUACCUCA,0.248 ± 0.029
18,GGAGACCAUACUUACAACCUACUACCUCA,0.269 ± 0.028
19,GGAGACCUUACUAUUCAACCUACUACGUCA,0.678 ± 0.064
20,GCUCGUGGAUACUAUACAACCUACUACCUCA,1.85 ± 0.095
21,CACUCUGGAUACUAUACAACCUACUACCUCA,2.09 ± 0.12
22,GGUCUCGAUACUUUACAACCUACUACCUCA,1.54 ± 0.093
23,GGAGAGGAUACUAUACAACCUUCUAGCUCA,0.0222 ± 0.0082
24,GCUCUGGAUACUAUACAACCUACUAUCUCA,2.32 ± 0.24

row,Sequence,pre-steady-state target cleavage rate
1,GGAGACCUUACUAUACAACCUACUUCCUCA,0.399 ± 0.035
2,GGACUGGAUAGUAUACAACCUUCUACCUCA,0.575 ± 0.045
3,GGGCUGGAUACUAUACAACCUACUACCUCA,1.9 ± 0.12
4,GCUCUGGAUAUAUACAACCUACUACCUCA,1.62 ± 0.086
5,GGAGACCUAUGUAUACCACCUACUACCUCA,0.0149 ± 0.0026
6,GGAGAGGAUACUAUACACCCUACUACCUCA,1.4 ± 0.068
7,GCUCUCGAUACUAUACAACCUACUACGUCA,1.24 ± 0.079
8,GGACUGGAUACUAUACAACCUACUACCUCC [g2:g27:cont:t1C],1.42 ± 0.088
9,GCUCUGGAUACCAUACAACCUACUACCUCA,0.756 ± 0.059
10,CCUCACGAUACUAUACAACCUACUACCUCA,2.1 ± 0.12
11,GGAGACCUAAGUAUUCAACCUACUACCUCA,0.00289 ± 0.0023
12,GGAGACCUUACAAUAGAACCUACUACCUCA,0.167 ± 0.022
13,CCUCUGGUUACUAUACAACCUACUACCUCA,2.29 ± 0.13
14,GGUCAUGGAUACUAUACAACCUACUACCUCA,1.85 ± 0.11
15,GGUCGUGGAUACUAUACAACCUACUACCUCA,1.72 ± 0.093
16,GCUCUGGAUACUAUACAACCUAAUACCUCA,1.55 ± 0.12
17,GCUCUGCGAUACUAUACAACCUACUACCUCA,2.02 ± 0.12
18,GGAGACCUAACUAUACAACGUACUAGCUCA,0.024 ± 0.0084
19,GCUCUCGAUACUAUACAACCUACUACCACA,2.17 ± 0.15
20,GGAGACCUAACUAUACAACGUACUACCACA,0.165 ± 0.031
21,GGAGACGAUACUAUACAACCUACUACCUCC [g2:g24:cont:t1C],1.5 ± 0.075
22,GGAGACCAUAUAUACAACCUACUACCUCA,0.184 ± 0.018
